This passage reports outcome and AC50 results from PubChem BioAssay (EPA / NIEHS).

Conditions in all cases: mRNA level, 48 h; actives raise or lower the signal
Read-out in one test: BCL2L11 (gene 10018)
As to the kind of experiment: LTEA_HepaRG_BCL2L11: Life Technologies and Expression Analysis (LTEA) Assay for Bcl-2 (BCL2L11) gene using HepaRG (AID 2283473). The method, boiled down:
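HepaRG, 48 h exposure, 8-pt half-log series from 100 uM in 0.5% DMSO, duplicates; qRT-PCR (Fluidigm TaqMan) for BCL2L11, housekeeping-normalized; bidirectional curve fit relative to DMSO baseline.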

Read-out in test [1]: Apolipoprotein A-V (APOA5) gene, APOA5 (gene 116519)
In words: LTEA_HepaRG_APOA5: Life Technologies and Expression Analysis (LTEA) Assay for Apolipoprotein A-V (APOA5) gene using HepaRG (AID 2283474). The gist of the method:
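HepaRG, 48 h chemical exposure in serum-free induction medium, 8-pt half-log series (top 100 uM), 0.5% DMSO vehicle, duplicates. Readout: APOA5 mRNA by qRT-PCR, housekeeping-normalized; bidirectional fit vs DMSO baseline.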

Read-out in test [2]: Apoptosis regulator Bcl-2 (Homo sapiens) (UniProt P10415)
As to the kind of experiment: LTEA_HepaRG_BCL2: Life Technologies and Expression Analysis (LTEA) Assay for Bcl-2 gene using HepaRG (AID 2283475). The method, boiled down: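 qRT-PCR of BCL2 transcript, normalized to three housekeeping genes (ACTB, GAPDH, POLR2A), after 48 h chemical exposure of HepaRG cells; concentrations top 100 uM with half-log dilutions, 0.5% DMSO vehicle, duplicates; changes up or down fitted relative to vehicle.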

Read-out in test [3]: Bcl-2 (BID) gene, BID (gene 637)
As to the kind of experiment: LTEA_HepaRG_BID: Life Technologies and Expression Analysis (LTEA) Assay for Bcl-2 (BID) gene using HepaRG (AID 2283476). The gist of the method: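 Duplicate 48 h treatments of HepaRG cells in serum-free induction medium spanned 100 uM downward in half-log steps, 0.5% DMSO. Transcript change quantified by qRT-PCR against three housekeeping genes, fitted up or down versus DMSO.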

Read-out in the next test: Caspase-3 (Homo sapiens) (UniProt P42574)
As to the kind of experiment: LTEA_HepaRG_CASP3: Life Technologies and Expression Analysis (LTEA) Assay for cysteine-aspartic acid protease (CASP3) using HepaRG (AID 2283477). The method, boiled down: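 HepaRG, 48 h exposure, 8 conc. (top 100 uM, half-log steps, duplicate), 0.5% DMSO vehicle; qRT-PCR of CASP3 transcript, housekeeping-normalised (ACTB/GAPDH/POLR2A); bidirectional curve fit vs DMSO baseline.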

Read-out in test [4]: Cytochrome P450 (CYP24A1), CYP24A1 (gene 1591)
In words: LTEA_HepaRG_CYP24A1: Life Technologies and Expression Analysis (LTEA) Assay for Cytochrome P450 (CYP24A1) using HepaRG (AID 2283478). The method, boiled down: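 qRT-PCR read-out: CYP24A1 transcript levels normalized to three housekeeping genes, bidirectional curve fits against 0.5% DMSO baseline. Human HepaRG cells treated 48 h with chemicals at eight concentrations from 100 uM in half-log steps.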

Read-out in test [5]: Cytochrome P450 (CYP1A2), CYP1A2 (gene 1544)
In words: LTEA_HepaRG_CYP1A2: Life Technologies and Expression Analysis (LTEA) Assay for Cytochrome P450 (CYP1A2) using HepaRG (AID 2283479). The method, boiled down:
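HepaRG, 48 h exposure, top 100 uM, half-log 8-pt, 0.5% DMSO vehicle, duplicates. Readout: TaqMan qRT-PCR of CYP1A2 mRNA, housekeeping-normalized (ACTB/GAPDH/POLR2A). Gain/loss fit relative to DMSO baseline.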

Read-out in test [6]: cysteine-aspartic acid protease (CASP8), CASP8 (gene 841)
In words: LTEA_HepaRG_CASP8: Life Technologies and Expression Analysis (LTEA) Assay for cysteine-aspartic acid protease (CASP8) using HepaRG (AID 2283480). The gist of the method:
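Concentration-response in duplicate up to 100 uM (half-log steps, 0.5% DMSO) on differentiated HepaRG cultures for 48 h. Expression change of CASP8 mRNA is determined by TaqMan qRT-PCR with housekeeping-gene normalization.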

Read-out in test [7]: Cytochrome P450 (CYP2B6), CYP2B6 (gene 1555)
As to the kind of experiment: LTEA_HepaRG_CYP2B6: Life Technologies and Expression Analysis (LTEA) Assay for Cytochrome P450 (CYP2B6) using HepaRG (AID 2283481). The method, boiled down: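 Read-out is CYP2B6 mRNA by TaqMan qRT-PCR, normalized to three housekeeping genes and fitted bidirectionally against 0.5% DMSO baseline. Human HepaRG cells received test chemicals for 48 h, top concentration 100 uM, half-log dilutions.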

Read-out in test [8]: Cytochrome P450 2C19 (Homo sapiens) (UniProt P33261)
In words: LTEA_HepaRG_CYP2C19: Life Technologies and Expression Analysis (LTEA) Assay for CYP2C19 using HepaRG (AID 2283482). The method, boiled down: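 HepaRG, 48 h chemical exposure, 8-pt half-log series from 100 uM in 0.5% DMSO, duplicates. Readout: CYP2C19 mRNA by TaqMan qRT-PCR, housekeeping-normalized. Bidirectional fit vs DMSO baseline; phenobarbital 1mM as induction control.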

Read-out in another test: CYP2C8 (gene 1558)
As to the kind of experiment: LTEA_HepaRG_CYP2C8: Life Technologies and Expression Analysis (LTEA) Assay for CYP2C8 using HepaRG (AID 2283483). The gist of the method: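 This is a transcriptional endpoint in HepaRG cultures: 48 h exposure, highest concentration 100 uM. CYP2C8 mRNA is quantified by TaqMan qRT-PCR.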

Read-out in a further test: CYP2C9 (gene 1559)
In words: LTEA_HepaRG_CYP2C9: Life Technologies and Expression Analysis (LTEA) Assay for CYP2C9 using HepaRG (AID 2283484). The gist of the method: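 Eight-point concentration-response (highest 100 uM, half-log dilutions) in HepaRG cells for 48 h; CYP2C9 expression by qRT-PCR normalized to ACTB, GAPDH, POLR2A. Bidirectional fit, DMSO baseline.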

Read-out in the next test: CYP2E1 (gene 1571)
As to the kind of experiment: LTEA_HepaRG_CYP2E1: Life Technologies and Expression Analysis (LTEA) Assay for CYP2E1 using HepaRG (AID 2283485). The method, boiled down: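 CYP2E1 transcript measured by Fluidigm qRT-PCR against three housekeeping genes in human HepaRG cells treated 48 h (top 100 uM, half-log steps, 0.5% DMSO vehicle). Gain or loss fitted relative to DMSO baseline.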

Read-out in another test: CYP4A11 (gene 1579)
As to the kind of experiment: LTEA_HepaRG_CYP4A11: Life Technologies and Expression Analysis (LTEA) Assay for CYP4A11 using HepaRG (AID 2283486). The method, boiled down: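 CYP4A11 transcript levels were quantified by TaqMan qRT-PCR after HepaRG human liver cells were treated for 48 hours with test chemicals (top 100 uM, half-log dilutions, 0.5% DMSO). Gain or loss of signal was fitted relative to DMSO.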

Read-out in test [9]: DNA damage-inducible transcript 3 (DDIT3), DDIT3 (gene 1649)
In words: LTEA_HepaRG_DDIT3: Life Technologies and Expression Analysis (LTEA) Assay for DNA damage-inducible transcript 3 (DDIT3) using HepaRG (AID 2283488). The method, boiled down:
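DDIT3 transcript was quantified by qRT-PCR with ACTB/GAPDH/POLR2A normalization after 48 h chemical treatment of differentiated HepaRG cells in 0.5% DMSO. Dosing was eight-point, half-log, top 100 uM, duplicate wells. Curves fitted bidirectionally versus DMSO.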

Read-out in test [10]: Pro-epidermal growth factor (Homo sapiens) (UniProt P01133)
As to the kind of experiment: LTEA_HepaRG_EGF: Life Technologies and Expression Analysis (LTEA) Assay for Epidermal growth factor (EGF) using HepaRG (AID 2283489). The method, boiled down: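 qRT-PCR readout of EGF transcript after 48 h chemical exposure of HepaRG cells; eight concentrations from 100 uM down in half-log steps, duplicate wells, 0.5% DMSO vehicle. Bidirectional curve fitting against DMSO baseline.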

Read-out in test [11]: Early growth response protein 1 (EGR1) transcription factor, EGR1 (gene 1958)
In words: LTEA_HepaRG_EGR1: Life Technologies and Expression Analysis (LTEA) Assay for Early growth response protein 1 (EGR1) transcription factor using HepaRG (AID 2283490). The method, boiled down:
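EGR1 expression change in human HepaRG after 48 h chemical exposure, assessed by housekeeping-normalized qRT-PCR; concentration-response up to 100 uM, fitted in both directions against DMSO controls.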

Read-out in test [12]: Ezrin (EZR), EZR (gene 7430)
In words: LTEA_HepaRG_EZR: Life Technologies and Expression Analysis (LTEA) Assay for Ezrin (EZR) using HepaRG (AID 2283491). The gist of the method: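 Differentiated human HepaRG cells, 48 h after plating, were exposed in serum-free induction medium for 48 hours to eight half-log concentrations up to 100 uM in 0.5% DMSO. EZR mRNA was measured by TaqMan qRT-PCR, normalized to ACTB, GAPDH and POLR2A, and fitted bidirectionally against DMSO.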

Read-out in test [13]: Cytochrome P450 3A7 (Homo sapiens) (UniProt P24462)
As to the kind of experiment: LTEA_HepaRG_CYP3A7: Life Technologies and Expression Analysis (LTEA) Assay for CYP3A7 using HepaRG (AID 2283492). The gist of the method:
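CYP3A7 transcript levels were read by TaqMan qRT-PCR on Fluidigm arrays after 48 h chemical exposure of human HepaRG cells, with housekeeping-gene normalisation. Eight half-log concentrations up to 100 uM in 0.5% DMSO were tested in duplicate.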

Read-out in test [14]: Cytochrome P450 3A4 (Homo sapiens) (UniProt P08684)
In words: LTEA_HepaRG_CYP3A4: Life Technologies and Expression Analysis (LTEA) Assay for CYP3A4 using HepaRG (AID 2283487). The gist of the method:
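Differentiated HepaRG cells in serum-free induction medium exposed in duplicate for 48 h to 8 half-log concentrations up to 100 uM in 0.5% DMSO. CYP3A4 mRNA measured by qRT-PCR normalized to ACTB, GAPDH and POLR2A; bidirectional fit versus DMSO.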

Activity calls are given as the source filed them. How the source made its calls: active means hit-call score of the fitted dose curve at least 0.9, where 1 is the maximum; inactive means score below 0.9.

Sequence of Cytochrome P450 2C19 (Homo sapiens) (P33261 whole entry, looked up): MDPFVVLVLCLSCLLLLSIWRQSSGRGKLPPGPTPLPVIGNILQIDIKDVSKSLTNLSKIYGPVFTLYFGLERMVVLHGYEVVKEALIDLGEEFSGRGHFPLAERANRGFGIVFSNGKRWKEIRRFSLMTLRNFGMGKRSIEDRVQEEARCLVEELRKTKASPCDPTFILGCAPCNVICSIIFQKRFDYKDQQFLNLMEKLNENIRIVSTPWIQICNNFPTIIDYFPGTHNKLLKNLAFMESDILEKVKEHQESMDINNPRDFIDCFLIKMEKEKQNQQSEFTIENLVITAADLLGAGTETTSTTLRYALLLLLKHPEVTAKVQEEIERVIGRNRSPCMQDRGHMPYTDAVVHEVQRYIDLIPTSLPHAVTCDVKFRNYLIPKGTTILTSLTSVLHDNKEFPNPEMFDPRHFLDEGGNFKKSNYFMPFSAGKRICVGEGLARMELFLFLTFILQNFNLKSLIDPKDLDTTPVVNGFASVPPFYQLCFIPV
Sequence of Cytochrome P450 3A7 (Homo sapiens) (P24462 whole entry, looked up): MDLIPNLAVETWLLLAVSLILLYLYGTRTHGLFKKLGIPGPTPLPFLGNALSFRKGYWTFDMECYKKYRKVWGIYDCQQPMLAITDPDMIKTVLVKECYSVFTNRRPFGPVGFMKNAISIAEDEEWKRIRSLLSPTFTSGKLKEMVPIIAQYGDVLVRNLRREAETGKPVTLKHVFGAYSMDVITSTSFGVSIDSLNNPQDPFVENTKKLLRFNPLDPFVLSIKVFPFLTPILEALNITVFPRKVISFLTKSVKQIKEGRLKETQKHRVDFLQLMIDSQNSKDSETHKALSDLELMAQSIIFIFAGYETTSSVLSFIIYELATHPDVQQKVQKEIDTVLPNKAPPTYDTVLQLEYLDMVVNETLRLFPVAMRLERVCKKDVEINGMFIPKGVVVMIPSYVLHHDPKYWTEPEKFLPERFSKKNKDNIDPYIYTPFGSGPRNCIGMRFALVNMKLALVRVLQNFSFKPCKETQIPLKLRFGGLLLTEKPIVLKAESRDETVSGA
Sequence of Caspase-3 (Homo sapiens) (P42574 whole entry, looked up): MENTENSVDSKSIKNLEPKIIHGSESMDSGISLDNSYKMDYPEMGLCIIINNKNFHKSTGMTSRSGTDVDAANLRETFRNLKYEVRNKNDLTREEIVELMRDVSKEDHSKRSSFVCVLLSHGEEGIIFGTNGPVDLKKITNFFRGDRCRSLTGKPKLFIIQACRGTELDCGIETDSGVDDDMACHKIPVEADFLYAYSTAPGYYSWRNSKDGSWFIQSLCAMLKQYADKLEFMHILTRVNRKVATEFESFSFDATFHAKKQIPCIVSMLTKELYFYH
Sequence of Apoptosis regulator Bcl-2 (Homo sapiens) (P10415 whole entry, looked up): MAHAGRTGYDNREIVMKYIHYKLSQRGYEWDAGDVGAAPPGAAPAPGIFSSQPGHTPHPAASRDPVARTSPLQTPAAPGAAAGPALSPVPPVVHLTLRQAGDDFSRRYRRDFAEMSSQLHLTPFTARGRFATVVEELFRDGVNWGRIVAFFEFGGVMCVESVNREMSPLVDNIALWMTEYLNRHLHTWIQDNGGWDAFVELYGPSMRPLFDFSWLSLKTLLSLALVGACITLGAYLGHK
Sequence of Cytochrome P450 3A4 (Homo sapiens) (P08684 whole entry, looked up): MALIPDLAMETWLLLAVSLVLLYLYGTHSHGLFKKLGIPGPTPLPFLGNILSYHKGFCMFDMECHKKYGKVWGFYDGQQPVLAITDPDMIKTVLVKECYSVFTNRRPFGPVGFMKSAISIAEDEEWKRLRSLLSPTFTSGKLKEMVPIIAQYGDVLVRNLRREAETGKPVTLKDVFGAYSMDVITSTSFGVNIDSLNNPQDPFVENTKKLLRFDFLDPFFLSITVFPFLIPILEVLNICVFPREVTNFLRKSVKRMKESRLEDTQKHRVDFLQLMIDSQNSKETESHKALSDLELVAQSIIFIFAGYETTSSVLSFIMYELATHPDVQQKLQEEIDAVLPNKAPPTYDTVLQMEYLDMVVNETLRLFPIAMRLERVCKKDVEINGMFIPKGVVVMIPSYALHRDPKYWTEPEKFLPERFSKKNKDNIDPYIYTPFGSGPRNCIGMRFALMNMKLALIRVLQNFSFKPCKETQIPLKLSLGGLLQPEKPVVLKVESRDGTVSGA

For the compound `CN(C)c1ccccc1`, the compound was classed as inactive (with BCL2L11 (gene 10018); in test [1]; in test [2]; in [3]; in the test with Caspase-3 (Homo sapiens); in test [4]). For the same compound, the compound was called inactive (in [5]; in test [6]; in [8]; with CYP2C8 (gene 1558); with CYP2C9 (gene 1559); in the test with CYP2E1 (gene 1571)). The call (in the test with CYP4A11 (gene 1579); in [9]; in test [10]; in test [11]; in test [12]; in [13]) was inactive. In test [7], the AC50 is 33.4 µM (active).

Consider `CCC(C)c1ccc(O)cc1` (stereo not given), for which the call (in the test with BCL2L11 (gene 10018); in [1]; in test [2]; in [3]; in the test with Caspase-3 (Homo sapiens); in test [4]) was inactive. Further, the call (in test [5]; in [6]; in test [7]; in test [8]; with CYP2C9 (gene 1559); with CYP2E1 (gene 1571)) was inactive. For the same compound, the call (with CYP4A11 (gene 1579); in test [14]; in test [9]; in test [10]; in test [11]; in test [12]) was inactive. For the same compound, the compound was classed as inactive in [13].

Regarding `CCC[CH2][Sn]([Cl])([CH2]CCC)[CH2]CCC`, the AC50 with BCL2L11 (gene 10018) is 11.7 µM (active); in test [1], 2.03 µM (active); in test [2], 3.08 µM (active); in test [5], 1.58 µM (active); in [7] it was 2.53 µM (active); in [8] it was 1.37 µM (active). The concentration at half-maximal activity (AC50) was 2.42 µM (active) with CYP2C8 (gene 1558); 2.23 µM (active) in the test with CYP2C9 (gene 1559); 0.505 µM (active) with CYP2E1 (gene 1571); 2.28 µM (active) in test [9]; 50 µM (active) in test [11]; 0.377 µM (active) in test [13]. For the same compound, the result (in test [3]; in the test with Caspase-3 (Homo sapiens); in test [4]; in test [6]; with CYP4A11 (gene 1579); in test [12]) was inactive.

Take `N#CC(Br)Br`: the outcome (with BCL2L11 (gene 10018); in test [1]; in test [2]; in test [3]; with Caspase-3 (Homo sapiens); in [4]) was inactive. Further, the compound was called inactive (in test [5]; in [6]; in test [7]; in [8]; in the test with CYP2C8 (gene 1558); with CYP2C9 (gene 1559)). Further, the outcome (with CYP2E1 (gene 1571); with CYP4A11 (gene 1579); in [9]; in test [10]; in test [11]; in test [12]) was inactive. Also, in [13], the compound was classed as inactive.

A word on the AC50: it is the concentration at which the activity in the assay is half-maximal.
